miR122 inh = activators of miR-122 sensor in Huh7 cells; Huh7 psiCHECK-miR122 Renilla luciferase sensor, 48 h; 340,000 compounds, 0.14% hits; activation, % at 12.5 µM;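 active = mean activation of 30% or more, with every replicate also reaching 30%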;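 note: 0% = median of neutral control wells and 100% = median of positive control wells; higher luciferase signal means stronger suppression of miR-122 activity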
An asterisk follows results filed as active. This excerpt belongs to a sample that is enriched for hits.

SMILES | miR122 inh
CCN(CC)c1ccc(C(=C2C=CC(=[N+](CC)CC)C=C2)c2ccc(N(CC)CC)cc2)cc1 | 38*
C[C@@H]1CN([C@@H](C)CO)C(=O)c2cccc(NC(=O)Nc3ccc(F)cc3)c2O[C@H]1CN(C)Cc1ccc(C(F)(F)F)cc1 | -91
CCC(=O)Nc1ccc2c(c1)OC[C@@H](C)N(C(=O)c1ccccc1F)C[C@H](C)[C@H](OC)CN(C)C2=O | -1
C[C@H]1CN([C@@H](C)CO)S(=O)(=O)c2ccc(Br)cc2O[C@@H]1CN(C)C(=O)CC1CC1 | -11
CO[C@@H]1CN(C)C(=O)c2cc(NC(C)=O)ccc2OC[C@@H](C)N(C(=O)CN(C)C)C[C@@H]1C | 0
CC(C)CC#Cc1cnc2c(c1)C(=O)N([C@@H](C)CO)C[C@H](C)[C@@H](CN(C)C(=O)Nc1cccc(F)c1)O2 | 5
CSc1cccc(NS(=O)(=O)c2ccccc2)c1 | 35*
CCCN1C[C@H](C)[C@H](OC)CN(C)C(=O)c2ccc(NS(C)(=O)=O)cc2OC[C@@H]1C | 0
C[C@H](O)C#Cc1cnc2c(c1)C(=O)N([C@@H](C)CO)C[C@@H](C)[C@@H](CN(C)Cc1cncnc1)O2 | 1
C[C@@H]1CN([C@H](C)CO)S(=O)(=O)c2ccc(-c3ccccc3)cc2O[C@@H]1CN(C)Cc1ccccc1C(=O)O | -14
Cc1ccc(S(=O)(=O)N(C)C[C@H]2Oc3cc(C#CC4CCCC4)ccc3S(=O)(=O)N([C@@H](C)CO)C[C@H]2C)cc1 | -61
C[C@H](CO)N1C[C@H](C)[C@@H](CN(C)C(=O)CC2CC2)Oc2cc(C#CCC3CCCC3)ccc2S1(=O)=O | -49
CCCNC(=O)N(C)C[C@H]1Oc2ncc(C#Cc3ccccc3F)cc2C(=O)N([C@H](C)CO)C[C@@H]1C | 1
CO[C@@H]1CN(C)C(=O)c2cc(NC(=O)Nc3ccccc3)ccc2OC[C@H](C)NC[C@H]1C | -2
COc1cccc(-c2ccc3c(c2)O[C@@H](CN(C)C(C)=O)[C@@H](C)CN([C@H](C)CO)S3(=O)=O)c1 | -3
C[C@H](CO)N1C[C@H](C)[C@@H](CN(C)Cc2cccnc2)Oc2cc(C#C[C@@H](C)O)ccc2S1(=O)=O | -1
COc1ccc(NC(=O)Nc2ccc3c(c2)CC(=O)N([C@@H](C)CO)C[C@@H](C)[C@@H](CN(C)C(=O)NC(C)C)O3)cc1 | -101
CC(C)C#Cc1ccc2c(c1)O[C@@H](CN(C)C(=O)CN(C)C)[C@H](C)CN([C@@H](C)CO)S2(=O)=O | -16
C[C@H]1CN([C@@H](C)CO)C(=O)c2cc(C#Cc3cccnc3)cnc2O[C@H]1CN(C)S(C)(=O)=O | -1
COCC#Cc1cnc2c(c1)C(=O)N([C@H](C)CO)C[C@H](C)[C@@H](CN(C)C(=O)Nc1ccc(OC)cc1)O2 | 2
C/C=C/c1cnc2c(c1)C(=O)N([C@H](C)CO)C[C@H](C)[C@@H](CN(C)S(=O)(=O)c1cccs1)O2 | -1
C[C@H]1CN([C@@H](C)CO)C(=O)c2cc(-c3cncnc3)cnc2O[C@H]1CN(C)Cc1ccncc1 | 3
C[C@H](CO)N1C[C@H](C)[C@H](CN(C)Cc2ccc(F)cc2)Oc2ncc(-c3ccccc3)cc2C1=O | 1
COCC(=O)Nc1ccc2c(c1)OC[C@@H](C)NC[C@@H](C)[C@@H](OC)CN(C)C2=O | 0
COc1ccccc1-c1ccc2c(c1)O[C@H](CN(C)S(=O)(=O)c1ccccc1)[C@@H](C)CN([C@@H](C)CO)S2(=O)=O | -45
SMILES | miR122 inh
C[C@H](CO)N1C[C@H](C)[C@@H](CN(C)C(=O)CC2CC2)Oc2cc(-c3ccccc3)ccc2S1(=O)=O | -32
C[C@H](CO)N1C[C@H](C)[C@H](CN(C)C(=O)c2ccccn2)Oc2ncc(-c3ccc(F)cc3)cc2C1=O | 7
C[C@@H]1CN([C@H](C)CO)C(=O)c2cccc(NC(=O)Nc3ccccc3)c2O[C@H]1CN(C)Cc1ccc(C(F)(F)F)cc1 | -107
Cc1nn(Cc2ccc(Cl)c(Cl)c2)c(C)c1NC(=O)c1sc2ccccc2c1Cl | 32*
CCC(=O)Nc1ccc2c(c1)OC[C@H](C)N(CCC(F)(F)F)C[C@H](C)[C@H](OC)CN(C)C2=O | -3
COc1ccc(C#Cc2cnc3c(c2)C(=O)N([C@@H](C)CO)C[C@H](C)[C@@H](CN(C)CC2CCCC2)O3)cc1 | -6
C[C@H]1CN([C@@H](C)CO)C(=O)c2cc(C3=CCCCC3)cnc2O[C@H]1CN(C)C(=O)Cc1ccccc1 | -7
C[C@H]1CN([C@@H](C)CO)C(=O)c2cccc(NC(=O)C3CCOCC3)c2O[C@@H]1CN(C)Cc1ccc(C(F)(F)F)cc1 | -105
C[C@H](CO)N1C[C@H](C)[C@H](CN(C)Cc2ccc(-c3ccccc3)cc2)Oc2cc(C#C[C@@H](C)O)ccc2S1(=O)=O | 41*
CC(C)C(=O)Nc1ccc2c(c1)C(=O)N(C)[C@@H]1CC[C@@H](CC(=O)N[C@H](C)c3ccccc3)O[C@@H]1CO2 | 70*
C[C@@H]1CN([C@@H](C)CO)C(=O)c2cc(C#CCc3ccccc3)cnc2O[C@H]1CN(C)C(=O)C1CCCCC1 | 4
COc1cccc(-c2ccc3c(c2)O[C@@H](CN(C)C(=O)C2CCCCC2)[C@@H](C)CN([C@H](C)CO)S3(=O)=O)c1 | 0
C[C@H]1CN([C@@H](C)CO)C(=O)c2cc(/C=C/c3ccccc3)cnc2O[C@@H]1CN(C)C(=O)Nc1ccccc1F | 0

High-throughput results from PubChem BioAssay.
